Assay results as given in PubChem BioAssay (NCATS).
Inconclusive results are not listed. Values without a mark were called inactive. Activity calls are given as the source filed them. Calls come from the whole dose curve; as a rule, active = well fitted inhibition curve with a large enough effect; inconclusive = small, poorly fitted or top-dose-only effect; inactive = flat fitted curve, though single readings scatter.

What follows are compounds tested against Glutathione peroxidase 1 (Homo sapiens) (UniProt P07203) (assay: Primary qHTS Assay for Inhibitors of Recombinant Selenoprotein Glutathione Peroxidase 1 (GPX1) (AID 1845191; note: nearly all actives have a fitted effect of over 65% in size)). Conditions: recombinant GPX1, GR-coupled NADPH fluorescence, 15 min; series mostly up to 27.7 µM; activity, negative = inhibition: at the top concentration.
Sequence of Glutathione peroxidase 1 (Homo sapiens) (P07203 whole entry, looked up): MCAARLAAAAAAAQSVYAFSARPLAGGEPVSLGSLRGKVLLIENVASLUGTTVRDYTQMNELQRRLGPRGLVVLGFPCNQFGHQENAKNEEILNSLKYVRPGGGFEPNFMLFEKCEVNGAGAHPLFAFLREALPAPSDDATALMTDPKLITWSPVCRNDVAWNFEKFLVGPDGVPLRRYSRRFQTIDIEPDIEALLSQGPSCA
Summary of the method: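 10 nM GPX1 + cpd, 30 min RT; start w/ 1 mM GSH, 0.5 mM cumene hydroperoxide, 0.5 mM NADPH, 100 nM GR, 0.01% BSA; buffer 50 mM Tris-HCl pH 7.5, 2 mM EDTA, 150 mM NaCl; Fl 340/450, 0 & 15 min.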
% is set by controls: 0 for no effect and ±100 for the full control effect.

SMILES | activity, negative = inhibition | outcome
C=C1CC23CC1CCC2C12OC(=O)C(C)(C(O)C(O)C1O)C2C3C(=O)O (stereo not drawn) | -13.4% | 
COc1c(O[C@@H]2O[C@H](CO)[C@@H](O)[C@H](O)[C@H]2O)c(CCC(=O)O)cc2ccoc12 | -2.49% | 
COc1ccc(C(=O)CC(=O)O)c2c1C=CC(C)(C)O2 | 3.19% [at 48.8 µM] | 
C=C(C(=O)O)C1CC(O)C2(C)CCCC(C)(O)C2C1 (stereo not drawn) | 2.89% [at 48.8 µM] | 
COC(=O)[C@H](Cc1ccc([N+](=O)[O-])cc1)NC(=O)c1cccc2ccccc12 |  | inactive [at 48.8 µM]
Cc1occc1C(=O)n1ccnc1 | -8.04% [at 48.8 µM] | 
O=C(O)CCc1c(C(=O)O)[nH]c2cc(Cl)cc(Cl)c12 | 3.49% | 
COC(=O)C1=CO[C@@H](O[C@@H]2O[C@H](CO)[C@@H](O)[C@H](O)[C@H]2O)[C@@H]2[C@@H](C(=O)O)CC[C@H]12 | -14.3% | 
COC(=O)[C@@H](NC(=O)[C@H](CC(C)C)NC(=O)N(Cc1ccccc1)C[C@@H](O)[C@H](Cc1ccccc1)NC(=O)OC(C)(C)C)C(C)C |  | inactive [at 9.52 µM]
C/C=C(\C)C(=O)OC[C@H]1O[C@@H](O[C@H]2[C@@H](O[C@H]3O[C@H](COC(=O)/C(C)=C/C)[C@@H](O)[C@H](O)[C@H]3O[C@@H]3O[C@H](CO)[C@@H](O)[C@H](OC(=O)/C(C)=C/C)[C@H]3O)O[C@H](COC(=O)/C(C)=C/C)[C@@H](O)[C@@H]2O)[C@H](O)[C@@H](O)[C@@H]1O | 0.688% [at 15.3 µM] | 
O=C(O)/C=C/c1ccc2occc2c1O[C@@H]1O[C@H](CO)[C@@H](O)[C@H](O)[C@H]1O | -7.81% | 
COCC1OC(OC(C)(C)C2CCC3(C)C=C(C4CCC5C4(C)CC(O)C4OC(C(C)(C)O)CCC45C)CCC3O2)C(NC(C)=O)C(O)C1O (stereo not drawn) |  | inactive [at 15.3 µM]
CC(C)=CCC/C(C)=C/CO[C@@H]1O[C@H](CO[C@@H]2OC[C@](O)(CO)[C@H]2O)[C@@H](O)[C@H](O)[C@H]1O |  | inactive
CN1CCN(C2=Nc3ccccc3Nc3ccc(O)cc32)CC1 |  | inactive [at 48.8 µM]
COC(=O)C1=CO[C@@H](O[C@@H]2O[C@H](CO)[C@@H](O)[C@H](O)[C@H]2O)[C@H]2[C@@H]1[C@H](O)C[C@]2(C)O | 1.26% | 
CC1=C2C(=O)C=C(CO[C@@H]3O[C@H](CO)[C@@H](O)[C@H](O)[C@H]3O)[C@@H]2[C@H]2OC(=O)[C@H](C)[C@@H]2CC1 | -11.3% | 
COc1cc(CO)ccc1O[C@@H]1O[C@H](CO)[C@@H](O)[C@H](O)[C@H]1O | 3.04% | 
O=C1OC(c2ccc(O)cc2)C(O)=C1Cc1ccccc1 (stereo not drawn) | -18.1% [at 48.8 µM] | 
C/C=C(\C)C(=O)OCC1OC(OC2OC(CO)C(O)C(O)C2O)C(O)C(O)C1O (stereo not drawn) | -13.8% | 

SMILES | activity, negative = inhibition | outcome
O=C(/C=C/c1ccc(O)cc1)OC[C@H]1O[C@H](O[C@@]2(CO)O[C@@H](CO)[C@H](O)[C@H]2O)[C@H](O)[C@@H](O)[C@@H]1O |  | inactive
O=C(C[C@@H]1C(C(=O)O)=CO[C@@H](O[C@@H]2O[C@H](CO)[C@@H](O)[C@H](O)[C@H]2O)/C1=C\CO)OCCc1ccc(O)cc1 |  | inactive
C=C(C)C(O)COc1ccc(CC(=O)O)cc1 (stereo not drawn) | -16.6% [at 48.8 µM] | 
NC(N)=NCCC[C@H](NC(=O)c1sccc1NS(=O)(=O)c1cccc2nsnc12)C(=O)O |  | inactive [at 48.8 µM]
C[C@@]12CC3(S(=O)(=O)O)OC(O1)[C@]1(COC(=O)c4ccccc4)[C@H]3C[C@]21O[C@@H]1O[C@H](CO)[C@@H](O)[C@H](O)[C@H]1O |  | inactive
C/C=C/C=C/C(O)=C1/C(=O)[C@]2(C)C3/C(=C(O)/C=C/C=C/C)C(=O)C4(C)C1[C@]1(C)O[C@@]4(O)[C@@]3(C)O[C@@]12O |  | inactive
C[C@@H]1O[C@@H](O[C@@H]2[C@@H](O)[C@H](O[C@@H]3[C@@H](O)[C@@H](O)[C@H](O[C@H]4[C@H](OC(=O)[C@]56CCC(C)(C)C[C@H]5C5=CCC7[C@@]8(C)C[C@H](O)[C@H](O[C@@H]9O[C@H](C(=O)O)[C@@H](O)[C@H](O)[C@H]9O)[C@@](C)(CO)C8[C@H](O)C[C@@]7(C)[C@]5(C)C[C@H]6O)O[C@@H](CO)[C@@H]4O)O[C@H]3C)OC[C@H]2O)[C@H](O)[C@H](O)[C@H]1O (stereo partly drawn) |  | inactive [at 9.52 µM]
O=C(C[C@@H]1C(C(=O)O)=CO[C@@H](O[C@@H]2O[C@H](CO)[C@@H](O)[C@H](O)[C@H]2O)/C1=C\CO)OCCc1ccc(O)c(O)c1 |  | inactive
Nc1c(-c2ccccc2)nc(Cl)c2c(O)n[nH]c(=O)c12 |  | inactive [at 48.8 µM]
NC1Nc2ccccc2C1(N)CC1NC(=O)C(Cc2ccccc2)NC(=O)C(Cc2ccccc2)NC1=O (stereo not drawn) | -11.8% | 
C=C[C@H]1[C@H](O[C@@H]2O[C@H](CO)[C@@H](O)[C@H](O)[C@H]2O)OC=C2C(=O)N3Cc4c([nH]c5ccccc5c4=O)[C@@H]3C[C@H]21 | -15% | 
O=C(c1ccc(Cl)c([N+](=O)[O-])c1)N1CCN(c2ccccc2F)CC1 |  | inactive [at 48.8 µM]
O=C(O)c1ccnc(-c2cc(C(=O)NCCc3ccccc3)ccn2)c1 | -9.16% [at 48.8 µM] | 
COC(=O)[C@]1(C)CCC[C@@]2(C)C(=O)CC[C@H]3C(=O)C=C(CC[C@@H]21)C3O (stereo partly drawn) | -16.4% | 
O=C(O)C[C@H]1CCC(=O)[C@@H]1C/C=C\CCO | -3.18% [at 48.8 µM] | 
C[C@H]1[C@@H](O)[C@H](O)C2[C@]3(C)C([C@@H](O)[C@H]4OC(=O)[C@@H]1[C@@]24C)[C@](C)(O)C=C[C@H]3O[C@@H]1O[C@H](CO)[C@@H](O)[C@H](O)[C@H]1O (stereo partly drawn) |  | inactive
CC1=COC(OC2OC(CO)C(O)C(O)C2O)C2C(CO)CC(OC(=O)/C=C/c3ccc(O)cc3)C12 (stereo not drawn) |  | inactive
COc1cc(/C=C/C(=O)O[C@@H]2C[C@](O)(C(=O)O)C[C@@H](O)[C@H]2O)ccc1O | -11.2% | 
COC(=O)c1ccc(OC)cc1O[C@@H]1O[C@H](CO[C@@H]2OC[C@@H](O)[C@H](O)[C@H]2O)[C@@H](O)[C@H](O)[C@H]1O | 2.92% | 
